ABCB6 inh 2 = ABCB6 transporter inhibitors, primary screen, K562-ABCB6 cells, flow cytometry, MLPCN library; ATP-binding cassette sub-family B member 6 (Homo sapiens), Q9NP58; K562-ABCB6 porphyrin accumulation, 1 h; stronger effect = lower value; fluorescence ratio to DMSO, % at 10 µM; hit rate 0.19% among 360,000;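 active = fluorescence ratio to DMSO below 75%, the collection mean minus 3 SD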;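 also: signal is porphyrin accumulated inside mitochondria; 100% equals median channel fluorescence of DMSO control wells; lower ratio means ABCB6 inhibition with less porphyrin fluorescence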
Target sequence (Q9NP58 whole entry, looked up): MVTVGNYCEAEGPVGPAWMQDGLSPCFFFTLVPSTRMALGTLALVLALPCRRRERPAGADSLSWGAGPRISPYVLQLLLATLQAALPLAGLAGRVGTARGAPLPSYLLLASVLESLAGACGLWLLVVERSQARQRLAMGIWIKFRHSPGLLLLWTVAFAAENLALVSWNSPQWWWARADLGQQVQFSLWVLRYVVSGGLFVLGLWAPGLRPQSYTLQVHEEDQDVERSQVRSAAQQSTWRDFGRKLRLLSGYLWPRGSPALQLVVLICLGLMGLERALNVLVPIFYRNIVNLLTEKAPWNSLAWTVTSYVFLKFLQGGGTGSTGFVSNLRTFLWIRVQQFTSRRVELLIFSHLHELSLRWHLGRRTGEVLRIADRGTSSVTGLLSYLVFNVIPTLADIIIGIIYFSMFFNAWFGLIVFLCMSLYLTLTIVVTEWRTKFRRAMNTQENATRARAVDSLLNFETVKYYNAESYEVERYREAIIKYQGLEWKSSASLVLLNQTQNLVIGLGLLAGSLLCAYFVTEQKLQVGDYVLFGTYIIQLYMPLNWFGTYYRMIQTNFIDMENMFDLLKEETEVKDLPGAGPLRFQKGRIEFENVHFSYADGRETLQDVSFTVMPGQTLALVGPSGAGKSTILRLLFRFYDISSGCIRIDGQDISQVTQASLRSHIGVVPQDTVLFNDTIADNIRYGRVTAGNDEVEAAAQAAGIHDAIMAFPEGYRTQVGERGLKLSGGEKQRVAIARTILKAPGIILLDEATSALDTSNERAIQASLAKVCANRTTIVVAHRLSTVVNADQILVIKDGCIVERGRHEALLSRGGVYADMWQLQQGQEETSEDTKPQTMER
iPSC survival up = enhancers of single-cell hiPSC survival, primary screen, ATPlite luminescence; 100% = ROCK inhibitor wells, 0% = DMSO; survival enhancement, % at 20 µM; hit rate 0.044% among 360,000; in the data active = survival enhancement above about 18%;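 also: cells exposed to compounds for 16 hours before the ATP read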
INS-1E GSIS act = GLuc luminescence reporter in INS-1E cells, primary screen for activators of glucose-dependent secretion of insulin; hit rate 0.61% among 370,000; INS-1E GLuc reporter insulin secretion, 2-3 h; AID 743287, 2014; activation, % at 16.6 µM;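 active = lowest replicate activation of at least 40%, so every replicate reaches that level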;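 also: 0% = median of neutral control wells and 100% = median of IBMX positive control wells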
CendR NRP1 mod = modulators of CendR peptide binding to NRP-1, primary screen, biochemical, fluorescence polarization, uHTS; Neuropilin-1 (Homo sapiens), O14786; FAM-RPARPAR peptide binding to NRP-1; inhibition, % at 25 µM; hit rate 0.85% among 360,000;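 active = inhibition or corrected inhibition above about 18%, plus a signal ratio from 0.5 to 1.5, limit read from the data, passing the limit was not always enough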
ARNT TACC3 PPI = disruptors of ARNT/TACC3 protein interaction, primary screen, biochemical, AlphaScreen, single concentration; hit rate 0.66% among 390,000; AlphaScreen His-ARNT PAS-B/GST-TACC3 binding, luminescence; TACC3 fragment carries E629A point mutation; Transforming acidic coiled-coil-containing protein 3 (Homo sapiens), Q9Y6A5; inhibition, % at 9.99 µM; AID 623870, 2012;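 active = mean inhibition of replicates at least 50% and at least half of replicates each reaching 50%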;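 also: 0% = complete ARNT plus TACC3 wells and 100% = ARNT alone without TACC3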
* marks the source's active call; other numbers are inactive results; ? = inconclusive; · = no result given; + = active, no number. Sampled rows, rich in hits. Any-hit rate of the full collection: about 1.8%.

SMILES | ABCB6 inh 2 | iPSC survival up | INS-1E GSIS act | CendR NRP1 mod | ARNT TACC3 PPI
O=C(CCl)Nc1ccc(N2CCCCCC2)cc1 | 102 | -5 | -17 | 43* | 21
CCc1ccc(CN(C(=O)c2cccs2)C2CCS(=O)(=O)C2)cc1 (stereo not given) | 97 | 0 | 36 | -1 | -4
CCCn1c2ccccc2c2nc3ccccc3nc21 | 98 | -3 | · | 18 | ·
CCCC(=O)Nc1ccc2c(c1)C(=O)N(C)[C@@H]1CC[C@@H](CC(=O)OC)O[C@@H]1CO2 | · | · | 17 | · | 2
CN1CCN(C(=O)c2ccc(COc3ccc(C(C)(C)C)cc3)o2)CC1 | 97 | -1 | · | 23* | ·
C[C@H]1CC=CC[C@H](c2ccc3c(c2)OCO3)NC(=O)[C@H](C)N(C)C(=O)c2ccccc2O1 (mixture of isomers) | · | · | 0 | · | ·
COc1ccc(NC(=O)Nc2ccc3c(c2)CC(=O)N([C@@H](C)CO)C[C@H](C)[C@@H](CN(C)C(=O)Nc2ccccc2)O3)cc1 | · | · | 18 | · | -6
Cc1cccc(-c2ccc([C@@H]3[C@@H](CO)N4CCCCN(S(=O)(=O)c5ccccc5C)C[C@@H]34)cc2)c1 | · | · | 8 | · | -9
CO[C@@H]1CN(C)C(=O)c2cc(NS(C)(=O)=O)ccc2OC[C@@H](C)N(C(=O)C2CCCCC2)C[C@H]1C | · | · | 1 | · | -4
C[C@@H]1CN([C@H](C)CO)C(=O)c2cc(NS(=O)(=O)c3ccc(Cl)cc3)ccc2O[C@H]1CN(C)Cc1ccc(C(=O)Nc2ccccc2N)cc1 | · | · | 2 | · | ·
O=C(c1ccncc1)N1N=C(C2CCCCC2)CC1(O)C(F)(F)F (stereo not given) | 99 | -1 | 19 | -9 | ·
OCC1OC(c2ccc(OCc3ccccc3)cc2OCc2ccccc2)C(O)C1O (stereo not given) | 96 | 0 | -5 | 7 | ·
COc1ccccc1-c1cn(CC[C@H]2CC[C@H](NC(=O)c3cnccn3)[C@@H](CO)O2)nn1 | · | · | 24 | · | 0
COc1ccc(-c2ccc(=O)n(CC(=O)NC3CCc4ccccc43)n2)cc1OC (stereo not given) | 97 | 5 | 47* | 7 | -6
COc1cccc(C2/C(=C(/O)c3ccccc3)C(=O)C(=O)N2CCCC(=O)O)c1 (stereo not given) | 103 | 0 | · | 29* | -21
CCCSc1nc(N2CCOCC2)c2c(c1C#N)CC(C)(C)SC2 | 113 | 23* | · | -6 | -4
C[C@@H]1CN([C@@H](C)CO)C(=O)c2cc(/C=C/c3ccccc3)cnc2O[C@@H]1CN(C)C(=O)c1cnccn1 | · | · | 16 | · | -4
O=C(O)CCC(=O)Nc1ccc(-c2csc(Nc3cccc4ccccc34)n2)cc1 | 102 | -2 | -18 | -16 | 8.8*
O=C1NCCOCc2cn(nn2)CC[C@@H]1Cc1ccc(F)cc1 | · | · | 4 | · | ·
COc1ccc(-c2ccc3c(c2)[C@H]2[C@H](CCN2S(=O)(=O)c2ccc(OC)cc2)[C@H](CO)N3C)cc1 | · | · | 6 | · | -1
Cc1ccc(N2C(=O)c3ccccc3C2(O)c2ccccc2)cc1 (stereo not given) | 99 | 3 | · | 5 | -5
CNC(=O)c1c(O)c2cccc3c2n(c1=O)CC3 | 102 | 1 | · | 13 | -14
O=C(CSc1nc2ccccc2c(=O)n1-c1ccccc1)NCc1ccc2c(c1)OCO2 | 90 | 2 | 110* | 7 | 11
COc1ccc2c(c1)c(=O)c(C(=O)c1ccccc1)cn2Cc1ccccc1 | 100 | 1 | 1 | -10 | 4
N#Cc1c(N2CCCC2)nc(N)c2c(N)nc(N3CCCC3)cc12 | 116 | -4 | · | 32* | -45
SMILES | ABCB6 inh 2 | iPSC survival up | INS-1E GSIS act | CendR NRP1 mod | ARNT TACC3 PPI
COc1cccc(S(=O)(=O)N(C)C[C@H]2Oc3cc(C#CCC(C)C)ccc3S(=O)(=O)N([C@H](C)CO)C[C@H]2C)c1 | · | · | -8 | · | -8
Cn1c(SCc2ccccc2)nnc1-c1ccc(O)cc1 | 97 | 1 | 26 | 8 | +
NC(=O)c1ccnc2c(O)cccc12 | 100 | 1 | 8 | 22 | 73*
COc1ccc(N2C(=O)C3C4C=CC(CC4)C3C2=O)c([N+](=O)[O-])c1 (stereo not given) | 196 | 0 | · | 10 | 2
Cc1ccc(/C=N/NC(=O)CSc2nnc(-c3ccc(Cl)cc3)n2-c2ccccc2)o1 | 99 | -2 | -13 | 43* | -5
CCOC(=O)CCS(=O)(=O)c1nc(-c2ccccc2)cc(C(F)(F)F)n1 | 72* | -5 | · | 5 | 0
COc1ccc(CCNC(=O)COC(=O)C2CC2C)cc1OC (stereo not given) | 87 | 0 | 57* | 4 | 0
C[C@@H]1CN([C@H](C)CO)C(=O)c2cccc(NS(=O)(=O)c3cn(C)cn3)c2O[C@H]1CN(C)S(=O)(=O)c1cccs1 | · | · | 23 | · | ·
C[C@H](CO)N1C[C@H](C)[C@@H](CN(C)C(=O)c2ccncc2)OCCCC[C@H](C)Oc2ccc(NC(=O)Cc3ccccc3)cc2C1=O | · | · | 23 | · | +
O=C(NCc1ccc(Cl)cc1)c1cc(=O)[nH]c2ccc(S(=O)(=O)N3CCOCC3)cc12 | 98 | -1 | 55* | -5 | 0
CC(C)C12CN3CC(C(C)C)(CN(C1)C3c1ccccc1O)C2=O (stereo not given) | 88 | 21* | · | -2 | -4
COc1ccc(NC(=O)CSc2ncnc3c2sc2ccccc23)c(OC)c1 | ? | -2 | 58* | -3 | -7
CCOC(=O)c1oc2ccccc2c1NC(=O)COC | 98 | -1 | 29 | -1 | 15
O=C(OCc1c(-c2ccccc2)ncc2ccccc12)c1cccs1 | 99 | -3 | 55* | 3 | 4
O=C(COC(=O)Cc1ccc(F)cc1)NCCc1ccccc1 | 103 | 0 | 43* | 9 | 20
CCCSc1ccc(C(=O)Nc2ccc(Cl)cc2)cn1 | 94 | -1 | 5 | 28* | 15
CCCCCc1ccc(OCCC[n+]2ccccc2)c(CCCCC)c1 | 105 | 0 | 192* | 2 | 6
CCCN(C)C[C@H]1Oc2ncc(-c3ccccc3)cc2C(=O)N([C@H](C)CO)C[C@H]1C | · | · | 19 | · | -3
O=C(Nc1ccccc1C(=O)NCc1ccco1)NC1CCCCC1 | 92 | 2 | · | 20* | -3
COc1cc(CNc2ccc(O)cc2)cc(Br)c1OCc1ccccc1 | 96 | -1 | -29 | -1 | 10
CCOC(=O)c1sc(NC(=O)CNCc2ccccn2)c(C(=O)OCC)c1C | 94 | 1 | 13 | 3 | 48*
CC1(C)CCC(=O)N2CC[C@H]3C[C@H](OC(=O)Nc4ccc5c(c4)OCO5)C[C@@H]1[C@H]32 | 98 | -2 | · | 20* | 2
Cc1ccc(NC(=O)C(C)N2C(=O)C3CC=C(Cl)CC3C2=O)cc1 (stereo not given) | 97 | -3 | · | 13 | -25
COC1=C(Nc2ccc(OC)cc2)C(=O)c2ccccc2C1=O | 104 | 1 | -18 | -1 | 53*
